{
  "source": "PubChem BioAssay (NCATS)",
  "note": "Records with an inconclusive call do not appear. Active and inactive are the calls of the source. Calls follow the shape of the full dose curve. Potency is read from the fitted curve at half-maximal effect.",
  "data": [
    {"biological_target": "Cytochrome P450 1A2 (Homo sapiens) (UniProt P05177)", "sequence (P05177 whole entry, looked up)": "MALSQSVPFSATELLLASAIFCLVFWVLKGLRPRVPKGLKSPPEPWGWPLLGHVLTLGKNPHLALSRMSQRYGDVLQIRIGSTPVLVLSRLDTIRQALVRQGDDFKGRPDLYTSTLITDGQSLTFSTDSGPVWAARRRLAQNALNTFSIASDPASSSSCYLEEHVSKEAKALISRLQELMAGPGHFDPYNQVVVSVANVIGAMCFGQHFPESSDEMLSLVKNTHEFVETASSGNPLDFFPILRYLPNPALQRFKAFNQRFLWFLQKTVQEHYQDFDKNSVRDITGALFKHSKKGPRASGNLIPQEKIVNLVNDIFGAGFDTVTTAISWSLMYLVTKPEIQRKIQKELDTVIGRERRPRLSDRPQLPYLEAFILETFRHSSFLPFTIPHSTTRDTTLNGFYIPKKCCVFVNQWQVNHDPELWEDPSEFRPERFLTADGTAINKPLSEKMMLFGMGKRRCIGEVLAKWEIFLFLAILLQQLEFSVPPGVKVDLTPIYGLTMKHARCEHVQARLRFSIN", "test": "p450-cyp1a2 (AID 410)", "conditions": "recombinant CYP1A2, luciferin-ME demethylation, luminescence; series mostly up to 57 µM", "summary_of_the_method": "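Read-out is luminescence from luciferin produced by CYP1A2 demethylation of Luciferin-ME (100uM, at Km). Detection reagent stopped the 60 min NADPH-dependent reaction; signals were normalized to 57 uM furafylline.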", "values": [
      {"smiles": "N#Cc1cccc(-c2nc3cnc(N4CCOCC4)nc3n(C3CC3)c2=O)c1", "Potency": "2.51 µM (active)"},
      {"smiles": "CCNc1ncc2nc(-c3cc(F)cc(F)c3)c(=O)n(C)c2n1", "Potency": "2 µM (active)"},
      {"smiles": "CC(=O)NCCNc1ccnc(-c2ccccc2C(F)(F)F)n1", "Potency": "15.8 µM (active)"},
      {"smiles": "CCNc1ncc2nc(-c3cc(F)cc(F)c3)c(=O)n(C[C@H]3CCCO3)c2n1", "Potency": "3.16 µM (active)"},
      {"smiles": "COc1cccc(-c2cncnc2N(C)Cc2ccco2)c1", "Potency": "10 µM (active)"},
      {"smiles": "O=c1cnc2cnc(N3CCOCC3)nc2n1C1CC1", "Potency": "6.31 µM (active)"},
      {"smiles": "CCNc1ncc2nc(C)c(=O)n(-c3ccc(OC)cc3)c2n1", "Potency": "15.8 µM (active)"},
      {"smiles": "CCNc1ncc2nc(C)c(=O)n(Cc3cccs3)c2n1", "Potency": "2 µM (active)"},
      {"smiles": "Cn1c(=O)c(-c2cccs2)nc2cncnc21", "Potency": "1.26 µM (active)"},
      {"smiles": "CN(C)c1ncc2ncc(=O)n(C3CC3)c2n1", "Potency": "3.16 µM (active)"},
      {"smiles": "CCNc1ncc2nc(C)c(=O)n(Cc3ccc(F)cc3)c2n1", "Potency": "1.58 µM (active)"},
      {"smiles": "CN(C)C(=O)c1ccc(-c2nc(NC3CCNCC3)c3ccccc3n2)cc1", "Potency": "20 µM (active)"},
      {"smiles": "COc1ccccc1CNc1ncncc1-c1cccnc1", "Potency": "0.794 µM (active)"},
      {"smiles": "COc1cccc(Nc2ncc3nc(C)c(=O)n(C)c3n2)c1", "Potency": "1 µM (active)"},
      {"smiles": "Cc1cnc(CNc2ncncc2-c2cccc(C#N)c2)cn1", "Potency": "12.6 µM (active)"},
      {"smiles": "Cc1nc2cnc(Nc3ccccc3)nc2n(C2CC2)c1=O", "Potency": "1 µM (active)"},
      {"smiles": "CCNc1ncc2nc(C)c(=O)n(C3CC3)c2n1", "Potency": "5.01 µM (active)"},
      {"smiles": "CN(C)C(=O)c1ccc(-c2cncnc2N2CCNCC2)cc1", "Potency": "inactive"},
      {"smiles": "Cc1noc(C)c1-c1ccc2ncnc(NC3CCNCC3)c2c1", "Potency": "31.6 µM (active)"},
      {"smiles": "CCNc1ncc2nc(C)c(=O)n(C)c2n1", "Potency": "5.01 µM (active)"},
      {"smiles": "COc1ccc(CNc2ncncc2-c2cccnc2)c(OC)c1", "Potency": "3.16 µM (active)"},
      {"smiles": "Fc1ccc(Nc2ncncc2-c2ccoc2)cc1", "Potency": "0.316 µM (active)"},
      {"smiles": "COc1cccc(Nc2ncc3nc(C)c(=O)n(CCc4ccccc4)c3n2)c1", "Potency": "5.01 µM (active)"},
      {"smiles": "COc1ccc2[nH]cc(CCNc3ncncc3-c3c(C)noc3C)c2c1", "Potency": "12.6 µM (active)"},
      {"smiles": "Cc1noc(C)c1-c1cc(Nc2ccccc2)ncn1", "Potency": "1.26 µM (active)"},
      {"smiles": "COc1ccc(Oc2ncc3ncc(=O)n(C)c3n2)cc1", "Potency": "3.98 µM (active)"},
      {"smiles": "COCCNc1cc(-c2ccccc2C)ncn1", "Potency": "15.8 µM (active)"},
      {"smiles": "CS(=O)(=O)Nc1cccc(-c2cncnc2Nc2ccc(F)cc2)c1", "Potency": "5.01 µM (active)"},
      {"smiles": "c1ccc2c(NC3CCNCC3)nc(-c3ccoc3)nc2c1", "Potency": "15.8 µM (active)"},
      {"smiles": "c1csc(CNc2cc(-c3ccoc3)ncn2)c1", "Potency": "2 µM (active)"},
      {"smiles": "COc1ccc(CNc2cc(-c3ccoc3)ncn2)c(OC)c1", "Potency": "15.8 µM (active)"},
      {"smiles": "O=c1cnc2cnc(Nc3ccccc3)nc2n1Cc1ccc(F)cc1", "Potency": "1 µM (active)"},
      {"smiles": "Fc1ccc(Nc2ccnc(-c3ccoc3)n2)cc1", "Potency": "1 µM (active)"},
      {"smiles": "COc1ccccc1-c1cc(NCc2ccccc2)ncn1", "Potency": "2.51 µM (active)"},
      {"smiles": "N#Cc1cccc(-c2cncnc2NCc2cccs2)c1", "Potency": "1.58 µM (active)"},
      {"smiles": "CNc1cc(-c2c(C)noc2C)ncn1", "Potency": "5.01 µM (active)"}
    ]}
  ]
}
